Assay results as given in PubChem BioAssay.
The source made the active and inactive calls.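 The calls were made as follows: active = fluorescence slope higher than the sample average by over 3 SD (cut at about -0.22 in these data, passing the limit was not always enough); inactive = the rest.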

biological target: Voltage-gated potassium channel subunit beta-2 (Rattus norvegicus) (UniProt P62483); assay: inhibitors of rat Kvbeta2 reductase activity – biochemical, NADPH fluorescence, primary screen (AID 622); conditions: recombinant KvBeta, 4-cyanobenzaldehyde reduction, at 10 µM, stronger effect = higher value;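 also: slope of raw intensity against log time taken from 70 to 1610 s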
Sequence (P62483 whole entry, looked up): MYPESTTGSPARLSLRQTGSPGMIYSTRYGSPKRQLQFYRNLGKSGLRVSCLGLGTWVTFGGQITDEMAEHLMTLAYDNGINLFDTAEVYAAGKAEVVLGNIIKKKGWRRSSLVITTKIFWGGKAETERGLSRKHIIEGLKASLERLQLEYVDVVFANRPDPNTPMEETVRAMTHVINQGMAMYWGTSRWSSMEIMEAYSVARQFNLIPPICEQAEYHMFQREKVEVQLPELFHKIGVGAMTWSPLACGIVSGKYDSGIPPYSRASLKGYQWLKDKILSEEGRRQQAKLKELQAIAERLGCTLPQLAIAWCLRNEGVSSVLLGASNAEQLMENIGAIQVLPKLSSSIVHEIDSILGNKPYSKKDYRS

| SMILES | fluorescence slope |
| --- | --- |
| CCCCCOc1ccccc1C(=O)NCCCC(=O)O | -0.463 (inactive) |
| Cc1cc(=O)oc(C)c1C(=O)Nc1ccc2nsnc2c1 | -0.278 (inactive) |
| CCOC(=O)NC1(C(F)(F)F)C(=O)NC(C)=C1C#N (centres undefined) | -0.427 (inactive) |
| CCc1cc(=O)oc2cc(C)c(CN3CCCC3)c(O)c12 | -0.444 (inactive) |
| Cc1cc(Nc2ccc3ccccc3c2)n2ncnc2n1 | -0.414 (inactive) |
| O=c1c2c3c(sc2n2cnnc2n1C1CCCCC1)CCC3 | -0.434 (inactive) |
| Cc1cccc(-n2ncc3c(NCCN4CCOCC4)ncnc32)c1 | -0.397 (inactive) |
| CCCCOC(=O)CSC1=C(C#N)C(c2ccc3c(c2)OCO3)CC(=O)N1 (centres undefined) | -0.5 (inactive) |
| COC(=O)CSCC(=O)Nc1cc2c(cc1C(C)=O)OCO2 | -0.452 (inactive) |
| Cc1c(C)[n+](=O)c2c(n1[O-])CCC2 | -0.343 (inactive) |
| CC1CCN(c2ncnc3c2cnn3Cc2ccc(Cl)cc2)CC1 | -0.348 (inactive) |
| Cc1cc(=O)oc(C)c1C(=O)n1nc(C)c2c1C[C@@H]1[C@H]2C1(C)C | -0.403 (inactive) |
| Cc1cc(=O)oc(C)c1C(=O)NC1CC(C)(C)NC(C)(C)C1 | -0.463 (inactive) |
| O=C(Oc1oc(-c2ccco2)nc1C=Nc1ccccc1)c1ccco1 | -0.504 (inactive) |
| Cn1c(=O)c2c(nc(NCCCO)n2Cc2cccc(C(F)(F)F)c2)n(C)c1=O | -0.492 (inactive) |
| Cc1ccc(Oc2nc3c(c(=O)n(Cc4ccccc4F)c(=O)n3C)n2C)cc1 | -0.508 (inactive) |
| N#Cc1c(N)n(CCOC(=O)c2ccc(Cl)cc2)c2nc3ccccc3nc12 | -0.278 (inactive) |
| CCCc1nnc(NC(=O)Nc2ccccc2OC)s1 | -0.515 (inactive) |
| O=C(C1=C(O)C(=O)N(CCCN2CCOCC2)C1c1ccccn1)c1cc2ccccc2o1 (centres undefined) | -0.441 (inactive) |
| COc1ccc(CCn2c(=N)c(C(=O)NCc3ccco3)cc3c(=O)n4ccccc4nc32)cc1OC | -0.507 (inactive) |

| SMILES | fluorescence slope |
| --- | --- |
| O=C(c1ccccc1)n1c(=S)nc2ccccn21 | -0.421 (inactive) |
| CCc1nc2n[nH]c(N)c2c2c1CCCC2 | -0.476 (inactive) |
| O=c1c2ccccc2ncn1Cc1ccco1 | -0.449 (inactive) |
| O=C(O)c1cc2sccc2s1 | -0.465 (inactive) |
| CC(C)c1[nH]c(=O)c(C#N)c2c1CSC(C)(C)C2 | -0.428 (inactive) |
| CC1(C)Cc2c(c(N3CCOCC3)nc3snc(Br)c23)CO1 | -0.502 (inactive) |
| COc1ccc(C2C(C#N)=C(N)Oc3cc(C)n(CCN4CCOCC4)c(=O)c32)cc1OC (centres undefined) | -0.468 (inactive) |
| Cc1ccc(N2C(=O)CC3(CC4C=CC3C4)C2=O)cc1 (centres undefined) | -0.414 (inactive) |
| CCCc1cc(NCCN2CCOCC2)n2c(nc3ccccc32)c1C#N | -0.324 (inactive) |
| CCN(CC)CCCN1C(=O)C(=O)/C(=C(/O)c2ccc(OC)cc2)C1c1ccco1 (centres undefined) | -0.471 (inactive) |
| Cc1ccc(-n2ncc3c(NCCCOC(C)C)ncnc32)c(C)c1 | -0.408 (inactive) |
| O=C(COc1ccc(-c2nnc(N3CCCCC3)c3ccccc23)cc1)N1CCCCC1 | -0.487 (inactive) |
| CC(C(=O)N(C)C)N(C#N)c1nc(N(C)C)nc(N(C)C)n1 (centres undefined) | -0.506 (inactive) |
| CC(C(=O)NC(=O)NCc1ccccc1)N1C(=O)c2ccccc2C1=O (centres undefined) | -0.461 (inactive) |
| CCN(CC)CCN1C(=O)c2ccccc2NC1c1cc(OC)c(OC)c(OC)c1 (centres undefined) | -0.0732 (inactive) |
| O=C(NCc1ccccc1)/C(=N\O)c1ccccc1 | -0.382 (inactive) |
| Cn1ncc2nc[nH]c(=O)c21 | -0.579 (inactive) |
| Clc1ccc(-n2ncc3c(NCc4ccco4)ncnc32)cc1 | -0.339 (inactive) |
| COC(=O)c1ccc(Cn2c(O)c(N=O)c3ccccc32)o1 | -0.493 (inactive) |
